Bioassay records: PubChem BioAssay, National Center for Advancing Translational Sciences (NCATS)
DT40 TDP1 CPT = DT40-hTDP1 cell growth loss with CPT; AID 686979; chicken DT40 Tdp1-/-;hTDP1 cells + 20 nM CPT, ATP luminescence, 48 h; Potency, µM (doses to about 46.2 µM), for the others: at the top dose activity change, negative = growth inhibition, actives largely listed as inhibitors; 12% of 420,000 active; note: % is set by controls: 0 for no effect and ±100 for the full control effect; nearly all actives have a fitted effect of over 55% in size
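Cell growth measured by CellTiter-Glo luminescence after a minimum 48 h, 37 C compound exposure with 20 nM CPT in Tdp1-knockout DT40 cells stably expressing hTDP1, seeded 400/well; qHTS titration format.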
DT40 TDP1 no CPT = qHTS for Inhibitors of human tyrosyl-DNA phosphodiesterase 1 (TDP1): qHTS in cells in absence of CPT; Potency, µM (series often up to 46.2 µM), without a hit: at the highest dose activity change, negative = growth inhibition, most hits filed as inhibitors; 15% of 420,000 active; DT40 Tdp1-/- hTDP1 cells, no CPT, ATP luminescence, 48 h; note: % is set by controls: 0 for no effect and ±100 for the full control effect; nearly all actives have a fitted effect of over 55% in size
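Chicken DT40 Tdp1-/- cells complemented with human TDP1, screened without camptothecin (DMSO vehicle only), 400 cells/well. Compounds pin-transferred, cells incubated at 37 °C for at least 48 hr. Growth read as ATP-dependent luminescence (CellTiter-Glo, 30 min at RT).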
TGFb SMAD3 inh = blocks TGF-b signaling; 1.2% of 410,000 active; Potency, µM (titrated, usually from 46.1 µM), inactives show top-dose activity, negative = inhibition, hits mostly inhibitors; HepG2 CAGA-GFP TGF-b/SMAD3 reporter, GFP fluorescence, 18 h; TGF-beta stimulated, 500 pg/mL final; note: % is set by controls: 0 for no effect and ±100 for the full control effect; nearly all actives have a fitted effect of over 65% in size
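Smad-responsive CAGA-GFP expression was quantified in HEPG2 cells exposed to compounds and 500 pg/mL final TGF-beta for 18 h at 37 degrees C; unstimulated wells defined full inhibition.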
HT1080NT lethal = kills 2HG-producing HT-1080-NT fibrosarcoma cells. HT-1080-NT fibrosarcoma viability, CellTiter-Glo ATP luminescence, 48 h. Potency, µM (doses to about 46.1 µM), inactives show top-dose activity, negative = less viability, usual class: cytotoxic. 1.6% of 360,000 active;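 note: NT is the 2HG producing partner of a matched IDH1 knockdown line; 0% = DMSO-treated cells and -100% = media-only wells without cells; nearly all actives have a fitted effect of over 55% in size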
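HT-1080-NT; 750 cells/well; 5% FBS RPMI; 48 h compound, 37 degrees C; CellTiter-Glo luminescence; curve fitting and curve-class assignment.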
HepG2 tox = kills HepG2 cells in TGF-b inhibitor counter-screen. HepG2 CAGA-GFP viability, ATP luminescence, 18 h. 0.76% of 410,000 active. Potency, µM (top dose mostly 46.1 µM), for inactives: top-dose activity change, negative = cytotoxicity, usual class: cytotoxic
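HepG2 CAGA-GFP cells (1000/well, DMEM with 1% FBS) received compound, then TGF-beta at 500 pg/mL final, and were incubated 18 hours at 37 degrees C. Viability was read by CellTiter-Glo luminescence. Media-only wells were set as complete cell-killing and DMSO as no toxicity.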
HT1080 IDH1KD tx = kills HT-1080 cells with IDH1 knockdown; HT-1080 IDH1 knockdown viability, ATP luminescence, 48 h; Potency, µM (series often up to 46.1 µM), without a hit: top-dose activity, negative = toxicity, actives largely listed as cytotoxic; 2% of 360,000 active;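 note: 0% = DMSO wells and -100% = cell-free medium wells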
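After a 2 h attachment period, IDH1KD HT-1080 cells took pin-transferred compound for 48 h at 37 °C; ATP-based luminescence after 10 min room-temperature reagent incubation reported viability.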
Starred values were filed as active, the others as inactive; ? = inconclusive; · = no result given; [ ] = remark or other dose. Hits are enriched below; roughly 17% of the tested compounds scored in any of these assays. Calls come from the whole dose curve; as a rule, active = well fitted curve in the direction sought with a large enough effect; inconclusive = small, poorly fitted or top-dose-only effect, or another doubt; inactive = no such curve, though single readings can be large; an effect the other way counts as inactive or inconclusive. Potency is the fitted concentration of half-maximal effect.

SMILES | DT40 TDP1 CPT | DT40 TDP1 no CPT | TGFb SMAD3 inh | HT1080NT lethal | HepG2 tox | HT1080 IDH1KD tx
O=[N+]([O-])c1cccc(CSc2nnc(Cc3ccccc3)n2-c2ccc(F)cc2)c1 | 18.4µM* | ? | ? | -18.9% | -12.3% | -27.8%
CC1=C(C(=O)OCC2CCCO2)C(c2ccc(Cl)c(Cl)c2)NC(=O)N1 (stereo not drawn) | ? | ? | 2.5% | -3.5% | -10.3% | -1.4%
COc1ccc(C2C(C#N)=C(N)Oc3c2c(-c2ccccc2)nn3-c2ccccc2)c(OC)c1OC (stereo not drawn) | -10.5% | ? | ? | -25.9% | -29.9% | -12.4%
CC(=O)Nc1ccc(NC(=O)c2ccc(Cl)c(S(=O)(=O)N3CCc4ccccc43)c2)cc1 | ? | 4.61µM* | 0.0% | -6.7% | 0.6% | 2.0%
COC(=O)CN1C(=O)[C@H]2[C@@H](/C=C/c3ccccc3)N3C(=O)CN(Cc4ccc(-c5ccccc5)cc4)C(=O)[C@@]3(C)[C@H]2C1=O | 25.9µM* | ? | -13.6% | ? | -11.4% | -15.4%
COc1ccc(Oc2c(Cl)cnn(-c3ccc(Cl)c(Cl)c3)c2=O)cc1 | ? | ? | -3.4% | 18.4µM* | -31.6% | ?
CSc1ccccc1OCc1cc(C(=O)N2CCN(C)C(c3ccccc3)C2)no1 (stereo not drawn) | 20.6µM* | -71.3% | -0.1% | 1.1% | -21.7% | -10.0%
Cc1ccc(C)c(OCCC(=O)OCC(=O)Nc2ccc(Cl)cn2)c1 | -4.8% | -9.5% | 1.6% | 7.7% | -7.0% | 9.1%
O=[N+]([O-])c1ccc(N2CCN(S(=O)(=O)c3ccc(Cl)cc3)CC2)cc1NCC1CCCO1 (stereo not drawn) | -7.7% | -5.1% | 4.5% | 5.5% | -6.4% | 3.8%
CN(CC(=O)Nc1cccc(F)c1)C(=O)CN1C(=O)C2CCCCC2C1=O (stereo not drawn) | -21.9% | 16.7% | -1.8% | -1.5%[9.24 µM] | -4.1% | 5.3%
COC(=O)[C@@H]1CCCN1Cc1ccc2c(c1)CN(Cc1ccc(OC)c(C)c1)CCO2 | -1.0%[9.04 µM] | -11.1% | · | · | · | ·
COC(=O)c1cc(NC(=O)c2ccc(-c3ccccc3)cc2)ccc1Cl | -10.6% | -12.7% | 15.9% | -23.8% | 26.9% | -16.6%
C=CCC[C@H](CCCCC)OC(=O)/C=C/[C@@H](O)[C@H](O)C[C@H](O)CC=C | ? | ? | · | -22.5% | · | -11.8%
Cc1noc(C)c1C(=O)OCC(=O)c1ccc[nH]1 | 0.2% | -0.4% | 3.4% | 16.2% | -17.7% | 14.8%
c1ccc2[nH]c(CSc3nc4ccccc4s3)nc2c1 | ? | 14.6µM* | -12.7% | -13.2% | -0.5% | -18.1%
Cc1ccc(S(=O)(=O)N(C)C)cc1-n1c(SCC(=O)Nc2ccc(F)cc2Cl)nc2ccccc2c1=O | 20.6µM* | 16.4µM* | -18.5% | -1.1% | -16.6% | -0.4%
Cc1cccc2cc(/C=C/C(=O)c3ccco3)c(Cl)nc12 | 4.61µM* | 8.2µM* | -32.6% | -0.1% | -178.4% | -12.9%
Cc1ccc(O)c(NC(=O)c2cccc(NC(=O)c3ccco3)c2)c1 | ? | 23.1µM* | -8.2% | -10.6% | -21.4% | -12.8%
Cc1nc2ccccc2cc1C(=O)O | -0.9% | 4.3% | -8.6% | 0.5% | -6.1% | -2.1%
O=C(N/N=C/c1ccc([N+](=O)[O-])s1)c1ccccc1 | 4.61µM* | 4.11µM* | 11.2µM* | -9.9% | 12.6µM* | -13.1%
COc1ccc(CN2CCN(C(=O)c3ccc(CNS(=O)(=O)c4ccc(C)cc4)cc3)CC2)c(OC)c1OC | 13µM* | 13µM* | -17.0% | -14.2% | -1.1% | -7.3%
CC(C)Cc1nc(SCC(=O)N2CCCC2)c2c(=O)n(C)c(=O)n(C)c2n1 | -4.0% | -0.9% | 5.5% | -0.1% | 6.5% | 1.4%
O=C(N/N=C/c1ccc(OCc2ccccc2)cc1)c1ccncc1 | -25.6% | -25.6% | 10.3% | -19.3% | -1.4% | -4.0%
CCn1c(O)c(N=NC(=O)c2cccnc2)c2cc(Br)ccc21 | ? | 23.1µM* | -19.8% | -28.5% | -18.5% | 8.0%
CCOc1ccccc1CNC(=O)c1cc(-c2ccc(OC)cc2)nc2ccc(C(C)C)cc12 | 16.4µM* | 16.4µM* | 0.0% | · | -1.6% | ·
SMILES | DT40 TDP1 CPT | DT40 TDP1 no CPT | TGFb SMAD3 inh | HT1080NT lethal | HepG2 tox | HT1080 IDH1KD tx
COc1ccc(NC(=O)Cn2c(=O)c3cccn3c3ccccc32)cc1 | ? | -26.6% | 0.0% | · | -13.3% | ·
Brc1ccc(-c2csc(N/N=C/c3ccco3)n2)cc1 | ? | 10.3µM* | -2.5% | 0.8% | 3.3% | -0.2%
Cc1cc(C)c(-c2n[nH]c3c2C(c2ccccc2F)N(Cc2ccco2)C3=O)c(O)c1 (stereo not drawn) | 20.6µM* | 20.6µM* | ? | · | -99.1% | ·
CC(C)(C)Cc1c(-c2ccccc2)nc2ccc(Cl)cn12 | 23.1µM* | 23.1µM* | ? | -1.1% | -38.5% | 7.2%
COc1cccc(-c2nn(-c3ccccc3)cc2CN(C)C(C)c2ccon2)c1 (stereo not drawn) | ? | ? | 0.0% | -1.8% | -1.1% | -4.5%
CCC(=O)N(C)CCc1cc2c(c(OC)c1/C=N/NC(=O)c1ccc(Br)cc1)OCO2 | -25.5% | -19.2% | -25.4% | 6.2% | -5.8% | 7.2%
CCc1nc2c(OCc3cccc(Cl)c3)cccn2c1N(C)C(C)=O | ? | ? | 3.1% | 10.3% | 7.8% | 4.6%
N=c1n(CCCOc2ccccc2Cl)c2ccccc2n1CC(N)=O | 18.4µM* | 20.6µM* | 12.6µM* | ? | -188.2% | ?
CCNC(=O)n1nccc1C(C)Oc1cccc(C(F)(F)F)c1 (stereo not drawn) | 1.6% | -3.3% | 0.0% | -2.0% | -30.3% | -1.1%
N#Cc1c(C(F)(F)F)cc(-c2cccs2)nc1SCC(=O)Nc1ccccc1F | -27.9% | ? | -28.6% | · | -24.2% | ·
COc1ccc(-c2noc(CSc3nnc(-c4ccncc4)n3-c3ccc(C)cc3)n2)cc1OC | 16.4µM* | -50.8% | -0.9% | · | 0.8% | ·
O=C(Nc1ccc(F)cc1F)N1CCN(c2ncccn2)CC1 | 3.7% | -8.9% | 1.4% | 14.4% | 0.9% | 12.6%
CCN(CC)CCNC(=O)c1[nH]c2ccccc2c1Sc1ccc(Cl)cc1 | ? | ? | ? | · | 14.1µM* | ·
Cc1sc2c(c1C)c(=O)n(CCc1ccccc1)c(=O)n2Cc1ccc(F)cc1 | ? | 18.4µM* | 3.6% | · | 3.7% | ·
CC1(C)CC(NC2C3CC4CC(C3)CC2C4)CC(C)(C)N1 (stereo not drawn) | 18.4µM* | 14.6µM* | 0.0% | -10.4% | -56.5% | ?
CC1CC(C)CN(c2ncc3c(n2)CC(c2ccccc2Cl)CC3=O)C1 (stereo not drawn) | ? | 20.6µM* | ? | 6.8% | 0.1% | 9.5%
Cc1ccccc1/C=c1\s/c(=C\C(=O)C(C)(C)C)[nH]c1=O | 13µM* | 10.3µM* | ? | ? | -14.9% | ?
